{"source": "PubChem BioAssay (EPA / NIEHS)", "key": {"[1]": {"molecular_target": "human FYN Proto-Oncogene, Src family Tyrosine Kinase (Fyn), FYN (gene 2534) (UniProt P06241)", "sequence (P06241 whole entry, looked up)": "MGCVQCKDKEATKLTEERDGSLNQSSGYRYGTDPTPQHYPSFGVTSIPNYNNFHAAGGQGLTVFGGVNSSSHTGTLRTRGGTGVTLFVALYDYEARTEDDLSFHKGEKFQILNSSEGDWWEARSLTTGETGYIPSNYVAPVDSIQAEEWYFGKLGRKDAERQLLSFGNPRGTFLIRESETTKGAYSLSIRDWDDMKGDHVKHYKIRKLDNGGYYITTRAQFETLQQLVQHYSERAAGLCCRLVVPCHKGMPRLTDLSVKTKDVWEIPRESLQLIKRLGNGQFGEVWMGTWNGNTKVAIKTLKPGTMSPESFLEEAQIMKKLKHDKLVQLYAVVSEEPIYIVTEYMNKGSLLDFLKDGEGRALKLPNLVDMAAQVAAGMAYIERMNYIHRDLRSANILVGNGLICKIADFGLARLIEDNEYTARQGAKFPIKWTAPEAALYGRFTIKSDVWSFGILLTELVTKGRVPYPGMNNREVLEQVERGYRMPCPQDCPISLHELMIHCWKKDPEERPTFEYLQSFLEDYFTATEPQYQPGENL", "test": "NVS_ENZ_hFyn: NovaScreen (NVS) Enzymatic Assay for human FYN Proto-Oncogene, Src family Tyrosine Kinase (Fyn) (AID 2283161)", "in_short": "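Recombinant enzyme with fluorescent substrate, product separated by electrophoretic mobility shift; read 1 h after dosing. Duplicate 25 uM single-point screen, actives retested in concentration series; loss of signal vs DMSO.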"}, "[2]": {"molecular_target": "Histone deacetylase 3 (Homo sapiens) (UniProt O15379)", "sequence (O15379 whole entry, looked up)": "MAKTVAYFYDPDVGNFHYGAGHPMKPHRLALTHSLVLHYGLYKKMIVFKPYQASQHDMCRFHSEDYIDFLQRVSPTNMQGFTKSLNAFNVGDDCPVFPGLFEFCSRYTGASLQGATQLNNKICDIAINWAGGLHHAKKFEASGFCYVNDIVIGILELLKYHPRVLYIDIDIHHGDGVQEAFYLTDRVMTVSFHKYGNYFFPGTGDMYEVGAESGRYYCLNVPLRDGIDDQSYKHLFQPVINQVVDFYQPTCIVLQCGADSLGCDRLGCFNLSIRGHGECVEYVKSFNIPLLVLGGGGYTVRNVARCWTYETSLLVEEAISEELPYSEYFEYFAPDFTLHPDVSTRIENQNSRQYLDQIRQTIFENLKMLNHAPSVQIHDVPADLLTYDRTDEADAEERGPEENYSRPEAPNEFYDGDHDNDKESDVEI", "test": "NVS_ENZ_hHDAC3: NovaScreen (NVS) Enzymatic Assay for human Histone Deacetylase 3 (HDAC3) (AID 2283163)", "in_short": "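Recombinant human HDAC3 with fluorescent substrate, 1 h after dosing; product separated from substrate by electrophoretic mobility shift and read by fluorescence. Primary screen at 25 uM in duplicate; actives (e.g. ≥30% inhibition) retested in concentration-response up to 50 uM.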"}, "[3]": {"molecular_target": "human IkappaB Kinase alpha (IKKa), CHUK (gene 1147) (UniProt O15111)", "sequence (O15111 whole entry, looked up)": "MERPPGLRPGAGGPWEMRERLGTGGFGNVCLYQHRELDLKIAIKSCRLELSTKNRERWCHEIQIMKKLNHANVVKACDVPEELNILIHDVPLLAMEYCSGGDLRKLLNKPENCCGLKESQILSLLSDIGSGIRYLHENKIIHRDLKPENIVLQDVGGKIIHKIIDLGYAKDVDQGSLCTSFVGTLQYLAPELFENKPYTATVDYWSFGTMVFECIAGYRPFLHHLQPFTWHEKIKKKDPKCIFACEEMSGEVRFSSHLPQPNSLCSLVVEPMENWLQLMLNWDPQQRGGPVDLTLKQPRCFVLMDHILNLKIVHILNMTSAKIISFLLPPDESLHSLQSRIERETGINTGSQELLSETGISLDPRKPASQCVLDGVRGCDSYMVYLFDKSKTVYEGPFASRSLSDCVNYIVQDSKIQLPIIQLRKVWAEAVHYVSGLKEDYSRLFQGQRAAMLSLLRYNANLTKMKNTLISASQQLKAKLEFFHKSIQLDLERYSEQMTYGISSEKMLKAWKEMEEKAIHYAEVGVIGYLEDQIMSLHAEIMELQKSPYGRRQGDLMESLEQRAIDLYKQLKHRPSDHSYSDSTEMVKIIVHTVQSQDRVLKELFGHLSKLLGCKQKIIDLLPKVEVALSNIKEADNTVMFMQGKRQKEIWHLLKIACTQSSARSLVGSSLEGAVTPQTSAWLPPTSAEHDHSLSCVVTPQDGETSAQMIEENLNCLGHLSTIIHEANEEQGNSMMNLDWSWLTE", "test": "NVS_ENZ_hIKKa: NovaScreen (NVS) Enzymatic Assay for human IkappaB Kinase alpha (IKKa) (AID 2283167)", "in_short": "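Cell-free recombinant human IKKa with fluorescent substrate, product separated by electrophoretic mobility shift; read 1 hour after dosing. Primary screen duplicate at 25 uM, actives then concentration-response up to 50 uM; loss of signal relative to DMSO.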"}, "[4]": {"molecular_target": "human Insulin Receptor (InsR), INSR (gene 3643) (UniProt P06213)", "sequence (P06213 whole entry, looked up)": "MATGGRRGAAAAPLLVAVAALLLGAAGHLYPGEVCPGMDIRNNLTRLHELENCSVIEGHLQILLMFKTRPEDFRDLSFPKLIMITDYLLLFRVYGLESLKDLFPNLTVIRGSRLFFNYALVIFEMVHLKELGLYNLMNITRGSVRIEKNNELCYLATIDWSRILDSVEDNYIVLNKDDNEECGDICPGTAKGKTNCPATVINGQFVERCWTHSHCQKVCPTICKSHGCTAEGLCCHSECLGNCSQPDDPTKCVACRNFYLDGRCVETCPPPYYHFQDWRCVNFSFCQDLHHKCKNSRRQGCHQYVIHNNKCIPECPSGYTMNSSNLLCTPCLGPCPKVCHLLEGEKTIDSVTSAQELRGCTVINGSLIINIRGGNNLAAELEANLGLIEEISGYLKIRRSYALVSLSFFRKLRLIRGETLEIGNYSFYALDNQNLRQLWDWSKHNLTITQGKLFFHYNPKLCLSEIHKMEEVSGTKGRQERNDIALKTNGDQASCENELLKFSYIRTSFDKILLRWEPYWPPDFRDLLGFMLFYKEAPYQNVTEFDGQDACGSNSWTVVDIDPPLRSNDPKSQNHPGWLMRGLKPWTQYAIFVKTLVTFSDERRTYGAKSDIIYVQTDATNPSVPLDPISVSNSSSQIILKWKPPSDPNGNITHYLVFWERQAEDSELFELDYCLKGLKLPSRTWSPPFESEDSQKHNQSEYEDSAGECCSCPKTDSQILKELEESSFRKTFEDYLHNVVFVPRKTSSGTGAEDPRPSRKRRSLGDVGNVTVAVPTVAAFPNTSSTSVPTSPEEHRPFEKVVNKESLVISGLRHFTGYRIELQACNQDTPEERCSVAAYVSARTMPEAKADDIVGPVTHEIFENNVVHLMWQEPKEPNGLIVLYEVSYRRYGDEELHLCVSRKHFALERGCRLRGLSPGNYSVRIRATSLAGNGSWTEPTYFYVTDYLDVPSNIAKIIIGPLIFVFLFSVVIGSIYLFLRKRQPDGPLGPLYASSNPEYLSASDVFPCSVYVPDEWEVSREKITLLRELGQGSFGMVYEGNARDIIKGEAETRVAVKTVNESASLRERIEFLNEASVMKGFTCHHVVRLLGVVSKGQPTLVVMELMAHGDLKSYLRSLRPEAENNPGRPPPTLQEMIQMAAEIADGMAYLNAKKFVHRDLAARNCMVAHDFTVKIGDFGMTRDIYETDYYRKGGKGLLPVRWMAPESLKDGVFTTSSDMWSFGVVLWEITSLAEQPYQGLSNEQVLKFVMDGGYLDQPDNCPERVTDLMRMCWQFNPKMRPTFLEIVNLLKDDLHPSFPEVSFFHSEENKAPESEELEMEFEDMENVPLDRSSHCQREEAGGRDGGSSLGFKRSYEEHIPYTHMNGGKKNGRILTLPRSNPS", "test": "NVS_ENZ_hInsR: NovaScreen (NVS) Enzymatic Assay for human Insulin Receptor (InsR) (AID 2283168)", "in_short": "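Fluorescent substrate phosphorylation by recombinant kinase, product resolved by electrophoretic mobility shift, read 1 h after dosing. Screened in duplicate at 25 uM; hits (e.g., 30% inhibition) run in concentration-response to 50 uM; DMSO as baseline.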"}, "[5]": {"molecular_target": "human LYN Proto-Oncogene, Src family Tyrosine Kinase (LynA), LYN (gene 4067) (UniProt P07948)", "sequence (P07948 whole entry, looked up)": "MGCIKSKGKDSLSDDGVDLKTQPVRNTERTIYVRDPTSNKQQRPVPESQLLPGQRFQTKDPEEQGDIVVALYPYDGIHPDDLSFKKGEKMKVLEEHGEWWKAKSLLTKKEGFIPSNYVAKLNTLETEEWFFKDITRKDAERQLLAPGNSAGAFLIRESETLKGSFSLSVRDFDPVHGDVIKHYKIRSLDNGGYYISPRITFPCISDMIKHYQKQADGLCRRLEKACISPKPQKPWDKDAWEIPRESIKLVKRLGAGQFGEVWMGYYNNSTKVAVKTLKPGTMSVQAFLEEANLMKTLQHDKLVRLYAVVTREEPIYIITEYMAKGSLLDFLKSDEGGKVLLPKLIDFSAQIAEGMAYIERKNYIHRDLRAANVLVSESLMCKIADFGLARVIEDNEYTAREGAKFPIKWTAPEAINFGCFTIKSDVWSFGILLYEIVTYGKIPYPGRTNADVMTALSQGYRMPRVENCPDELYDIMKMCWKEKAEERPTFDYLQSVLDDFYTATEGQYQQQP", "test": "NVS_ENZ_hLynA: NovaScreen (NVS) Enzymatic Assay for human LYN Proto-Oncogene, Src family Tyrosine Kinase (LynA) (AID 2283173)", "in_short": "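Recombinant kinase with fluorescent substrate; product separated from substrate by electrophoretic mobility shift and read 1 h after dosing. Duplicate screen at 25 uM, then concentration-response up to 50 uM; activity scored as signal loss against DMSO.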"}, "[6]": {"molecular_target": "human c-Jun N-terminal Kinases (JNK2), MAPK9 (gene 5601) (UniProt P45984)", "sequence (P45984 whole entry, looked up)": "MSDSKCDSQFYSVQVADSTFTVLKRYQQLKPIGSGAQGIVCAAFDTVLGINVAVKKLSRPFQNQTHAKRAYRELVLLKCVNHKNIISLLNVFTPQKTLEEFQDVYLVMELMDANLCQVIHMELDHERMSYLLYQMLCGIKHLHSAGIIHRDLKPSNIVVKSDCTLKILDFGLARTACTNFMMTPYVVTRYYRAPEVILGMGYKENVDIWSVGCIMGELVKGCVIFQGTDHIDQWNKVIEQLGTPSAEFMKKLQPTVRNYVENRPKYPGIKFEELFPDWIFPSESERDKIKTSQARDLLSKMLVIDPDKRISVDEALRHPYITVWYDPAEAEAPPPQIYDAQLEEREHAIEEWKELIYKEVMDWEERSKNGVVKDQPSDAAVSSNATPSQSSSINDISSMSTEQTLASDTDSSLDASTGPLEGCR", "test": "NVS_ENZ_hJNK2: NovaScreen (NVS) Enzymatic Assay for human c-Jun N-terminal Kinases (JNK2) (AID 2283171)", "in_short": "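Cell-free recombinant human JNK2 activity assay; fluorescent substrate and product separated by electrophoretic mobility shift, read 1 h after dosing. Primary duplicate screen at 25 uM; actives run in concentration-response up to 50 uM, relative to DMSO.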"}, "[7]": {"molecular_target": "Mitogen-activated protein kinase 3 (Homo sapiens) (UniProt P27361)", "sequence (P27361 whole entry, looked up)": "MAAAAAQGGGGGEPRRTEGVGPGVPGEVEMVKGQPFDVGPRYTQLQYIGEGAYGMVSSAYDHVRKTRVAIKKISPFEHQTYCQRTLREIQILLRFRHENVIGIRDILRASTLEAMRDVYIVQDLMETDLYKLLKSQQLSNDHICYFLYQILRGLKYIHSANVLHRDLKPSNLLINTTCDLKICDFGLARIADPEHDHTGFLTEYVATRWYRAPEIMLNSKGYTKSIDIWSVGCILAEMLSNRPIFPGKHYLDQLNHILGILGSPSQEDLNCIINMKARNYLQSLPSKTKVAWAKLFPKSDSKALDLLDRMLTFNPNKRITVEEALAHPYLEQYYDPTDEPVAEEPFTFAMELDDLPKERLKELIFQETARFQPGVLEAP", "test": "NVS_ENZ_hMAPK3: NovaScreen (NVS) Enzymatic Assay for human Mitogen-Activated Protein Kinase 3 (MAPK 3) (AID 2283177)", "in_short": "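Cell-free enzymatic assay with recombinant protein and specific substrate; fluorescence and electrophoretic mobility shift read-out 1 h after dosing. Primary screen duplicate at 25 uM; actives then run in concentration-response up to 50 uM, loss of signal versus DMSO.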"}}, "note": "Results filed as inconclusive are left out. Activity calls are given as the source filed them. The calls were made as follows: active = hit-call score of the fitted dose curve at least 0.9, where 1 is the maximum; inconclusive = response in the unintended direction; inactive = score below 0.9.", "data": [{"compound": "CCCCc1ccccc1", "values": [{"measurement": "outcome", "setting": "[1]", "value": "inactive"}]}, {"compound": "CCOS(=O)(=O)OCC", "values": [{"measurement": "outcome", "setting": "[2]", "value": "inactive"}]}, {"compound": "O=P(Oc1ccccc1)(Oc1ccccc1)Oc1ccccc1", "values": [{"measurement": "outcome", "setting": "[3]", "value": "inactive"}, {"measurement": "outcome", "setting": "[4]", "value": "inactive"}]}, {"compound": "Cc1cccc(N)c1", "values": [{"measurement": "outcome", "setting": "[3]", "value": "inactive"}, {"measurement": "outcome", "setting": "[5]", "value": "inactive"}]}, {"compound": "CC(C)(C)OOC(C)(C)C", "values": [{"measurement": "outcome", "setting": "[6]", "value": "inactive"}, {"measurement": "outcome", "setting": "[7]", "value": "inactive"}]}, {"compound": "Cc1ccc(O)cc1C", "values": [{"measurement": "outcome", "setting": "[6]", "value": "inactive"}]}, {"compound": "Nc1cc2c3c(c1)C(c1ccccc1)=N[C@@H](NC(=O)c1cccnc1)C(=O)N3CC2", "values": [{"measurement": "outcome", "setting": "[7]", "value": "inactive"}]}]}
